Source: PubChem BioAssay (National Center for Advancing Translational Sciences (NCATS))
TbPYK inhibitor – inhibitors of Trypanosoma brucei pyruvate kinase; AID 624173; Q57TT1; hit rate 0.12% among 410,000; TbPYK enzyme, Kinase-Glo Plus ATP luminescence, 45 min; Potency, µM (doses to about 76.8 µM), actives largely listed as inhibitors; active means well fitted curve in the direction sought with a large enough effect; inconclusive means small, poorly fitted or top-dose-only effect, or another doubt; inactive means no such curve, though single readings can be large; an effect the other way counts as inactive or inconclusive; further: nearly all actives have a fitted effect of over 50% in size
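Glycolytic pyruvate kinase of T. brucei was incubated with substrate, test compound and 130 uM ADP for 45 minutes at room temperature. Luminescent Kinase-Glo Plus signal was measured after 10 minutes.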
Cycloheximide cs – affects cycloheximide protein synthesis inhibition readout, counter-screen; hit rate 12% among 300,000; AID 2314; max response, %; cell reporter, cycloheximide protein synthesis inhibition counterscreen; in the data active means max response mostly above about 13%, no sharp cut-off; inactive means mostly below about 14%; further: read at 38.3 µM for the half of the compounds with a filed dose
Shiga toxin inh – Shiga toxin inhibition | hit rate 9.2% among 290,000 | Vero cells, Shiga toxin protein synthesis inhibition reporter | inhibition, % at 38.7 µM; in the data active means inhibition mostly above about 28%, no sharp cut-off; inactive means mostly below about 43%
LmPK inhibitor – LmPK (Leishmania mexicana) enzyme inhibition | purified LmPK, Kinase-Glo ATP luminescence, 1 h | Potency, µM (series often up to 57.5 µM), actives largely listed as inhibitors | hit rate 0.37% among 290,000 | AID 1721; active means well fitted curve in the direction sought with a large enough effect; inconclusive means small, poorly fitted or top-dose-only effect, or another doubt; inactive means no such curve, though single readings can be large; an effect the other way counts as inactive or inconclusive
Target sequence (Q27686 whole entry, looked up): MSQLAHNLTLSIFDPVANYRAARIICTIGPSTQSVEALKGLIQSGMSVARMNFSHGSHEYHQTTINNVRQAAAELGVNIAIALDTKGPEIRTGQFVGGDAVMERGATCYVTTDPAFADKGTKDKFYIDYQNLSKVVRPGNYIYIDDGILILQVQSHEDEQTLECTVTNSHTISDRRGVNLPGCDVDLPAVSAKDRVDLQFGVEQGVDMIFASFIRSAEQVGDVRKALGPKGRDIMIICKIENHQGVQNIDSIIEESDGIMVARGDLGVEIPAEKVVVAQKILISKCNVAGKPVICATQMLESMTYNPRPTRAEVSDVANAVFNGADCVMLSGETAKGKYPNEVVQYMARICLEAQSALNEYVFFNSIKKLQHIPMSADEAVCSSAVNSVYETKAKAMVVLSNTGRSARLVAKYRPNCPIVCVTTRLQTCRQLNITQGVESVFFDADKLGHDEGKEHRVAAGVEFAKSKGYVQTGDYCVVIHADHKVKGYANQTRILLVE
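Purified LmPK (0.1 nM) with 0.5 mM PEP and 0.1 mM ADP in imidazole buffer pH 7.2 with MgCl2/KCl, 1 h at room temperature. ATP formed was read by luciferase luminescence and normalized to no-enzyme and uninhibited controls.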
SARS PLpro yeast – blocks SARS-CoV papain-like protease in a yeast assay; S. cerevisiae expressing SARS-CoV PLpro, growth rescue; Potency, µM (highest dose often 32.9 µM), most hits filed as activators; hit rate 0.19% among 330,000; AID 485353; further: nearly all actives have a fitted effect of over 55% in size
NS1 function inh – influenza NS1 inhibition; Potency, µM (series often up to 46.1 µM); hit rate 0.4% among 270,000; further: actives are rising curves; nearly all actives have a fitted effect of over 50% in size
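Growth recovery, yeast-based: influenza A NS1 expressed in S. cerevisiae causes slow growth, and suppressors are detected by OD600. The parent strain without NS1 is used as positive control.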
Numbers stand for hits; n = inactive; u = inconclusive; x = no result given; + = active, no number; [ ] = another dose, or the depositor's remark. The entries come from a sample that favours hits as a whole. Unless noted, the call rests on the fitted dose curve.

SMILES	TbPYK inhibitor	Cycloheximide cs	Shiga toxin inh	LmPK inhibitor	SARS PLpro yeast	NS1 function inh
O=C(C=Cc1ccco1)c1ccc2ccccc2c1	n	x	x	x	x	x
Cc1ccccc1C(=O)Oc1ccc(Sc2ccc(O)cc2)cc1	x	n	n	n	n	n
Cc1cccc(S(=O)(=O)c2cn(C)c3cc(N4CCC(C)CC4)c(F)cc3c2=O)c1	n	x	x	x	x	x
CC(C)(C)c1nnc(N/N=C/c2ccc(Br)cc2)n(N)c1=O	n	55	64	n	n	n
COc1ccc(-c2nc3c(c4c2C[C@H](c2ccccc2)OC4)CN(S(=O)(=O)c2ccc(C)cc2)CC3)c(C)c1	x	x	x	n[11.5 µM]	x	x
O=C(O)CC/C(=C\c1ccc(N2CCOCC2)c([N+](=O)[O-])c1)c1nc2ccccc2s1	n	10.9	n	n	n	n
O=C(c1ccccc1)c1ccc(OCCCN2CCCC2)cc1	n	28	44	n	n	n
O=C(NCc1ccc(F)cc1)C(c1cccnc1)N(C(=O)c1csnn1)c1ccccc1 (centres undefined)	n	n	n	n	n	n
Cc1nc2c(C(=O)NCCc3ccc(Cl)cc3)cnn2c(C)c1Cc1ccc(F)cc1	n	x	x	x	x	x
C=C1CCN(C(C(=O)NCc2ccc(Cl)c(Cl)c2)C(C)C)S(=O)(=O)c2ccccc21 (centres undefined)	x	n	n	x	x	x
COc1ccc(-c2cc3nc(CCl)[nH]c(=O)c3s2)cc1	n	n	n	n	n	n
Cc1ccnc(N2CCCC(C(=O)Nc3ccc(C)c(C)c3)C2)n1 (centres undefined)	n	n	n	n	n	n
Cc1ccc(NC(=O)/C(=C/c2cccc([N+](=O)[O-])c2)NC(=O)C2CCCCC2)cc1	n	n	n	n	n	n
O=C(Nc1cccc2cccnc12)OC(Cl)(Cl)Cl	x	21.5	n	x	x	x
O=C(Cn1c(=O)n(-c2ccc(Cl)cc2)c(=O)c2sc3ccccc3c21)NC1CCCC1	n	x	x	x	x	x
CC(C)(C)n1nnnc1C(c1ccc(C(F)(F)F)cc1)N(Cc1ccc(F)cc1)Cc1ccco1 (centres undefined)	n	13	+	n	n	n
COc1ccccc1CNC(=O)CCCCn1c(=O)c2ccccc2n(Cc2ccccc2F)c1=O	n	x	x	x	x	x
CCOc1ccc(C2=C(C(C)=O)Sc3nnc(C)n3N2C(C)=O)cc1	n	20	n	x	x	x
Cc1ccc2c(COC(=O)c3n[nH]c4ccccc34)cc(=O)oc2c1	n	32	78	n	u	n
COc1ccc(/C=C(\NC(=O)c2ccccc2)C(=O)N2CCC(C)CC2)cc1	n	x	x	x	n	x
O=C(NC1CCCN(Cc2ccccc2F)C1)C1CCC1 (centres undefined)	n	n	n	n	n	n
O=C(Nc1nc(-c2ccc(F)cc2)cs1)c1cccc(N2C(=O)CCC2=O)c1	n	16	n	n	n	n
COc1ccc2cc(-c3ccn[nH]3)ccc2c1	n	31.7	79.9	n	n	n
O=C(CN1C(=O)COc2ccccc21)N1CCOCC1	n	n	n	n	n	n
c1ccc(CCNc2nc3ccccc3s2)cc1	n	67	85	n	n	n
SMILES	TbPYK inhibitor	Cycloheximide cs	Shiga toxin inh	LmPK inhibitor	SARS PLpro yeast	NS1 function inh
COc1ccc(NC(=O)c2ccccc2SC)cc1	n	54	67	u	n	n
CC1Cc2cc(-c3csc(NC(=O)Cc4cccs4)n3)ccc2N1S(C)(=O)=O (centres undefined)	n	n	n	n	n	n
COc1ccc(N(CC(=O)Nc2ccc3c(c2)OCCO3)S(=O)(=O)c2cccnc2)cc1	n	20.1	n	n	n	n
CN(C)C(=O)Oc1ccc(OCc2nc3ccccc3[nH]2)cc1	u	24	35	7.1µM	n	n
O=C(Nc1cccc2cccnc12)c1ccc(Br)o1	n	25.5	n	n	n	n
C=CCn1c(C)cc(C(=O)CSc2n[nH]c(N)n2)c1C	n	28	n	n	n	n
CCC(C)c1cc([N+](=O)[O-])cc([N+](=O)[O-])c1OC(=O)OC(C)C (centres undefined)	x	n	n	x	x	x
NC(=O)c1sc2nc(-c3cccnc3)ccc2c1N	n	21.8	32.5	n	n	n
CCN1CCN(c2cc(C)c3cc(NC(=O)c4ccncc4)ccc3n2)CC1	n	n	n	n	n	n
C=CCn1c(SCC(=O)Nc2cccc(OC)c2)nnc1-c1cccnc1	n	19	n	n	n	n
O=c1c2ccccc2oc2ccc(Oc3ccccc3)cc12	n	40.9	42.0	n	n	n
CCCNS(=O)(=O)c1ccc(NC(=O)c2ccccn2)cc1	n	n	92	u	n	n
COc1cc(C)ccc1OCCCCOc1ccccc1C(C)=O	n	n	n	n	n	n
COC(=O)c1ccc(NC(=S)NCC2CC2)cc1	n	63	97	n	n	n
COC(=O)c1cc2occc2n1Cc1nc(-c2ccccc2)oc1C	n	x	x	x	x	x
O=C(Nc1ccccc1)c1ccc(-c2ccccc2Cl)o1	n	38	n	n	n	n
CC1=CN2C(=N)/C(=C/c3ccco3)C(=O)N=C2S1	n	47	72	n	n	n
O=C(Nc1nc2ccccc2[nH]1)c1ccc(OC(F)F)cc1	n	19	59	u	n	n
O=C(N=C1SC2CS(=O)(=O)CC2N1c1ccccc1)C1CCCCC1 (centres undefined)	n	n	n	n	n	n
COC(=O)C1=C(C)NC(=O)/C1=C\c1cc(C)n(-c2cc(C)cc(C)c2)c1C	n	n	n	n	n	n
Cc1ccccc1C(=O)Nc1ccc(Br)c(C)n1	n	49	81	n	n	n
O=C(/C=C/c1ccc([N+](=O)[O-])cc1)c1ccccc(=O)c1O	n	x	x	x	x	x
O=C(/C=C/c1ccccc1Cl)c1ccc(O)cc1	n	29.0	53.6	n	n	n
Cc1ccc(-n2sc3ccccc3c2=O)cc1S(=O)(=O)N1CCCCC1	3.98µM	11.9	n	n	n	n
CC(=O)Nc1ccc2c(c1)nc(CN1CCCC1)n2C	n	n	n	n	n	n
SMILES	TbPYK inhibitor	Cycloheximide cs	Shiga toxin inh	LmPK inhibitor	SARS PLpro yeast	NS1 function inh
NC(=O)C1CC(=O)N(c2ccc(OCc3ccc([N+](=O)[O-])cc3)cc2)C1 (centres undefined)	n	26.1	x	n	n	n
COc1cc(C#N)ccc1OC(=O)C1CCN(C(=O)c2ccc(F)cc2)CC1	n	x	x	x	n	x
CC(SC1=NCCS1)C(=O)Nc1nnc(-c2ccc(Cl)cc2)s1 (centres undefined)	n	11.8	28.5	n	n	n
CCN(CC)c1ccc(/C=N/NC(=O)c2ccc(Br)o2)cc1	n	32.9	37.9	n	n	n
CCCCCCCCNS(=O)(=O)CCNCc1ccco1	n	x	x	x	x	x
COc1ccc(NC(=O)C(NC(C)=O)C(=O)Nc2ccc(F)cc2)cc1 (centres undefined)	n	n	n	n	n	n
CC(=O)Nc1sc2c(c1C#N)CCCCC2	n	18	n	n	n	n
COc1ccccc1/C=C1\NC(=S)N(CC2CCCO2)C1=O (centres undefined)	n	27	n	n	n	n
CN(C(=O)c1ccc2ccccc2c1)c1ccccn1	n	30.1	n	n	n	n
CN(C)S(=O)(=O)c1cccc(C(=O)Nc2ccc(S(=O)(=O)N3CCCC3)cc2)c1	n	n	n	n	n	n
CCOc1cc(CNC(=O)c2ccc3nc(CCc4ccccc4)oc3c2)ccc1OC	n	x	x	x	x	x
